Test results: PubChem BioAssay (Tox21)
Records with an inconclusive call do not appear. Where a call stands in place of a potency, no number is given. Values without a mark were called inactive. Activity calls are given as the source filed them. The call rests on the fitted dose curve; in most records, active means well fitted cell-killing curve with a large enough effect in the repeat runs; inconclusive means weak or mixed curves, or effect the other way; inactive means flat fitted curve, though single readings scatter.

Assay: Nuclear factor erythroid 2-related factor 2/antioxidant responsive element (Nrf2/ARE) small molecule agonists: qHTS cell viability counter screen in human keratinocytes (AID 1919968); further: nearly all actives have a fitted effect of over 55% in size
Method in brief: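 KeratinoSens HaCaT cells, 1,500/well, preincubated 5 h, then exposed to compounds in DMSO for 23 h at 37 C/5% CO2. Viability read as CellTiter-Fluor fluorescence after 1 h, in the same wells as the ARE-luciferase read.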
Potency means the concentration at half of the fitted maximal effect.

Structure (SMILES): CC(C)(C)c1ccc(OC2CCCCC2O)cc1 (centres undefined)
- Potency: inactive

Structure (SMILES): c1ccc(-c2nc[nH]c2-c2ccccc2)cc1
- Potency: inactive

Structure (SMILES): CCOC(=O)C1=C[C@]2(CC)CCCN3CCc4c(n1c1ccccc41)[C@@H]32
- Potency: inactive

Structure (SMILES): CC(C)O.CC(C)O.CCOC(=O)/C=C(\C)O.CCOC(=O)/C=C(\C)O.[Ti]
- Potency: inactive

Structure (SMILES): CC(C)(C)c1ccc(OCC2CO2)cc1 (centres undefined)
- Potency: inactive

Structure (SMILES): CCCCC[C@H](O)/C=C/[C@H]1[C@H](O)CC(=O)[C@@H]1C/C=C\CCCC(=O)O
- Potency: inactive

Structure (SMILES): O=C(O)c1cc(Br)c(O)c(Br)c1
- Potency: inactive

Structure (SMILES): CC(=O)Nc1cccc(N)c1
- Potency: inactive

Structure (SMILES): c1ccc2sc(SN3CCOCC3)nc2c1
- Potency: inactive

Structure (SMILES): CCN(Cc1ccncc1)C(=O)C(CO)c1ccccc1 (centres undefined)
- Potency: inactive

Structure (SMILES): COC(=O)CCSCCC(=O)OC
- Potency: inactive

Structure (SMILES): O=CN(CCO)CCO
- Potency: inactive

Structure (SMILES): COC(=O)[C@]1(C)CCC[C@@]2(C)[C@H]1CC=C1C=C(C(C)C)CC[C@@H]12
- Potency: inactive

Structure (SMILES): CCCCc1cc2ccccc2c(OCCN(C)C)n1
- Potency: inactive

Structure (SMILES): O=C(O)c1cc(C(=O)O)cc(C(=O)O)c1
- Potency: inactive

Structure (SMILES): CC(=O)N1CCN(c2ccc(OC[C@H]3CO[C@](Cn4ccnc4)(c4ccc(Cl)cc4Cl)O3)cc2)CC1
- Potency: 54.5 µM (active)

Structure (SMILES): CC(C)c1cccc(C(C)C)c1NC(=O)NS(=O)(=O)c1cc(C(C)(C)O)co1
- Potency: inactive

Structure (SMILES): CC(C)COCC(CN(Cc1ccccc1)c1ccccc1)N1CCCC1 (centres undefined)
- Potency: 26.6 µM (active)

Structure (SMILES): C=C(C)C1CCC(C)(O)CC1 (centres undefined)
- Potency: inactive

Structure (SMILES): c1coc(Cn2cccc2)c1
- Potency: inactive

Structure (SMILES): CCOc1nc2cccc(C(=O)OC(C)OC(=O)OC3CCCCC3)c2n1Cc1ccc(-c2ccccc2-c2nn[nH]n2)cc1 (centres undefined)
- Potency: 48.5 µM (active)

Structure (SMILES): CCC(Cl)CC(Cl)C(Cl)C(Cl)C(Cl)C(C)Cl (centres undefined)
- activity change, negative = cytotoxicity: 2.55% [at 19 µM]

Structure (SMILES): CCCNCC(O)COc1ccccc1C(=O)CCc1ccccc1 (centres undefined)
- Potency: inactive

Structure (SMILES): C1CCOC1
- Potency: inactive

Structure (SMILES): NCc1cccc(C2CCN(C(=O)c3ccc(C#Cc4ccccc4F)o3)CC2)c1
- Potency: 54.5 µM (active)

Structure (SMILES): Clc1cc(Cl)c2c(c1)N=C1CCCCCN1C2
- Potency: inactive

Structure (SMILES): Oc1ccc(C2(c3ccc(O)cc3)CC3CC2C2CCCC32)cc1 (centres undefined)
- Potency: 29.4 µM (active)

Structure (SMILES): O=C1c2ccccc2C(=O)c2c(Cl)cccc21
- Potency: inactive

Structure (SMILES): CC(C)(C)C1CCC(CC2=C(O)c3ccccc3C(=O)C2=O)CC1 (centres undefined)
- Potency: 29.8 µM (active)

Structure (SMILES): O=P(O)(O)OP(=O)(O)O
- Potency: inactive

Structure (SMILES): CCc1cc(SCc2sc(-c3ccc(C(F)(F)F)cc3)nc2CN2CCN(c3ccc(OC)cc3)CC2)ccc1OCC(=O)O
- Potency: 54.5 µM (active)

Structure (SMILES): O=[N+]([O-])c1cccc(S(=O)(=O)O)c1
- Potency: inactive

Structure (SMILES): O=C(Nc1ccc2c(c1)Cc1ccccc1-2)C(F)(F)F
- Potency: inactive

Structure (SMILES): c1ccc2c(c1)ccc1c3ccccc3ccc21
- Potency: inactive

Structure (SMILES): NNC(=O)OCc1ccccc1
- Potency: inactive

Structure (SMILES): COc1ccc(CCN(C)CCCN2CCc3cc(OC)c(OC)cc3CC2=O)cc1OC
- Potency: inactive

Structure (SMILES): O=C(O)c1ccc(S(=O)(=O)O)cc1C(=O)O
- Potency: inactive

Structure (SMILES): Cc1ccc([N+](=O)[O-])c(N)c1
- Potency: inactive

Structure (SMILES): CCOc1ccc(NC(C)=O)cc1N
- Potency: inactive

Structure (SMILES): Nc1cccc([N+](=O)[O-])c1
- Potency: inactive

Structure (SMILES): CN(C)CC[C@@H](c1ccc(Br)cc1)c1ccccn1
- Potency: inactive

Structure (SMILES): Cn1cc(C(=O)[C@@H]2CCc3nc[nH]c3C2)c2ccccc21
- Potency: inactive

Structure (SMILES): C1=CC2C3C=CC(C3)C2C1 (centres undefined)
- Potency: inactive

Structure (SMILES): CNC(C)=O
- Potency: inactive
